# Source: PubChem BioAssay (NCATS)
# Values joined by “and” are separate entries in the source; they are usually repeats but may differ in a detail not shown here. Equal entries are not always repeated. Inconclusive results are not listed. Where a call stands in place of a potency, no number is given. Active and inactive are the calls of the source. Unless noted, calls come from the whole dose curve; as a rule, active = well fitted curve in the direction sought with a large enough effect; inconclusive = small, poorly fitted or top-dose-only effect, or another doubt; inactive = no such curve, though single readings can be large; an effect the other way counts as inactive or inconclusive.
# Legend:
# [1] = Primary qHTS for small molecule stabilizers of the endoplasmic reticulum resident proteome: Secreted ER Calcium Modulated Protein (SERCaMP) assay (AID 1508630)
# Method in brief: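 GLuc-SERCaMP-expressing SH-SY5Y cells, pretreated 16 h with compound, are challenged with thapsigargin to empty ER calcium stores; after 4 h, coelenterazine is added directly to the medium and luminescence is imaged.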
# [2] = A High-Content qHTS Against Drug Library for the Identification of Small Molecules that Inhibit DYT1 Early Onset Primary Dystonia-Associated Cell Pathology (AID 1645839; calls by dose curve)
# Method in brief: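 Readout: %pathology, the punctate EGFP-TorsinA distribution from imaging, as the primary channel and cell count as the toxicity counterscreen. HEK293 Flp-In cells expressing delE TorsinA were induced with tetracycline and treated with compound for 48 h.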
# [3] = Cytotoxicity counterscreen for inhibitors of SARS-CoV-2 cell entry (AID 1645845; calls by dose curve; note: nearly all actives have a fitted effect of over 50% in size; note: potency is the fitted concentration of half-maximal effect)
# Method in brief: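 Expi293F/hACE2 cells seeded overnight; cpd pin-transferred in DMSO, 1 h preincubation, + media, 48 h 37 C 5% CO2; ATPLite 1step luminescence; normalized to cells and no cells.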
# [4] = Primary qHTS to identify inhibitors of SARS-CoV-2 cell entry (AID 1645846; calls by dose curve; note: nearly all actives have a fitted effect of over 45% in size; note: potency is the fitted concentration of half-maximal effect); conditions: activity change, negative = inhibition: at 57.1 µM (top of the series) unless noted
# Method in brief: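 Luminescence readout (Bright-Glo luciferase) 48 h after pseudoparticle addition. HEK293-ACE2 cells, 1500/well; compound pre-incubation 1 h; Normalized to spike PP and bald PP.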
# [5] = Primary qHTS for inhibitors of nuclear receptor binding SET domain protein 2 (NSD2) in an isogenic RCH-ACV NSD2 p.E1099K mutant (9B) (AID 1645876); note: nearly all actives have a fitted effect of over 70% in size; note: potency is the fitted concentration of half-maximal effect
# [6] = target: Cytochrome P450 2C9 (Homo sapiens) (UniProt P11712); test: Cytochrome P450 family 2 subfamily C member 9 (CYP2C9) small molecule antagonists: luciferase biochemical (cell-free) qHTS assay (AID 1645842; active = well fitted curve in the direction sought with a large enough effect in the repeat runs; an effect the other way counts as inactive or inconclusive; note: nearly all actives have a fitted effect of over 55% in size; note: potency is the fitted concentration of half-maximal effect)
# Method in brief: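 Luminescence, after 20 min with luciferin detection reagent, reflected CYP2C9 turnover during a 1 h NADPH-driven reaction at 37C. Enzyme-substrate mix contained 0.4% bovine serum albumin and was preincubated with compound 10 min at room temperature.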
# [7] = target: Cytochrome P450 2D6 (Homo sapiens) (UniProt P10635); test: Cytochrome P450 family 2 subfamily D member 6 (CYP2D6) small molecule antagonists: luciferase biochemical (cell-free) qHTS assay (AID 1645840; active = well fitted curve in the direction sought with a large enough effect in the repeat runs; an effect the other way counts as inactive or inconclusive; note: nearly all actives have a fitted effect of over 55% in size; note: potency is the fitted concentration of half-maximal effect)
# Method in brief: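 P450-Glo luminescent screen: recombinant CYP2D6 enzyme–proluciferin substrate mix preincubated with compound 10 min at room temperature, then NADPH regeneration added for 1 h at room temperature. Detection reagent added for 20 min; luciferin light read as relative luminescence units.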
# [8] = Primary qHTS for inhibitors of nuclear receptor binding SET domain protein 2 (NSD2) in an RCH-ACV wild type WT cells (2C) (AID 1645877); note: nearly all actives have a fitted effect of over 70% in size; note: potency is the fitted concentration of half-maximal effect
# [9] = target: Rap guanine nucleotide exchange factor 3 (Homo sapiens) (UniProt O95398); test: Confirmatory qHTS for antagonist of cAMP-regulated guanine nucleotide exchange factor 3 (EPAC1) (AID 1645880); note: potency is the fitted concentration of half-maximal effect; nearly all actives have a fitted effect of over 55% in size
# Method in brief: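 Nucleotide exchange uses 100 nM EPAC1, 250 nM RAP1B-BODIPY-GDP and 50 uM GDP, with compounds in a concentration-titration series. After 5 min at room temperature, fluorescence (480 nm ex/540 nm em) is read every 5 min for 30 min. Data are normalized to control ATA and DMSO.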
# [10] = target: Rap guanine nucleotide exchange factor 3 (Homo sapiens) (UniProt O95398); test: Confirmatory qHTS for agonist of cAMP-regulated guanine nucleotide exchange factor 3 (EPAC1) (AID 1645881);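 note: EPAC1 catalysed release of BODIPY-GDP from Rap1B seen as fluorescence loss; nearly all actives have a fitted effect of over 75% in size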
# [11] = target: Rap guanine nucleotide exchange factor 4 (Homo sapiens) (UniProt Q8WZA2); test: Confirmatory qHTS for agonist of cAMP-regulated guanine nucleotide exchange factor 4 (EPAC2) (AID 1645884);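 note: nucleotide exchange releases bodipy-GDP from Rap1 and this lowers its fluorescence; nearly all actives have a fitted effect of over 65% in size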
# [12] = target: Papain (Carica papaya) (UniProt P00784); test: Primary qHTS assay for inhibitors of the protease papain (AID 1645873);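 note: papain turnover of Z-FR-AMC read as the AMC fluorescence gain over 10 min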
# Chain of Papain (Carica papaya) (P00784 whole entry, looked up): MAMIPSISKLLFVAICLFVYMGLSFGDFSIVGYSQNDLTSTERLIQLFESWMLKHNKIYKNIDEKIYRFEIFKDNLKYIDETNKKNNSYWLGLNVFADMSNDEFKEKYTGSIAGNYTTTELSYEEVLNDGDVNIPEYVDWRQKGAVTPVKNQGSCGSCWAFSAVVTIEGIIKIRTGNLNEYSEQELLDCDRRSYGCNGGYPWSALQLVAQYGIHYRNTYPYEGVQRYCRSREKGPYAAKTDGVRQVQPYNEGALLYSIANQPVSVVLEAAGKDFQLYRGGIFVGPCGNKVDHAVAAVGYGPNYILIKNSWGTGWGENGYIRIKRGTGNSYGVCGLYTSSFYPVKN
# Chain of Cytochrome P450 2D6 (Homo sapiens) (P10635 whole entry, looked up): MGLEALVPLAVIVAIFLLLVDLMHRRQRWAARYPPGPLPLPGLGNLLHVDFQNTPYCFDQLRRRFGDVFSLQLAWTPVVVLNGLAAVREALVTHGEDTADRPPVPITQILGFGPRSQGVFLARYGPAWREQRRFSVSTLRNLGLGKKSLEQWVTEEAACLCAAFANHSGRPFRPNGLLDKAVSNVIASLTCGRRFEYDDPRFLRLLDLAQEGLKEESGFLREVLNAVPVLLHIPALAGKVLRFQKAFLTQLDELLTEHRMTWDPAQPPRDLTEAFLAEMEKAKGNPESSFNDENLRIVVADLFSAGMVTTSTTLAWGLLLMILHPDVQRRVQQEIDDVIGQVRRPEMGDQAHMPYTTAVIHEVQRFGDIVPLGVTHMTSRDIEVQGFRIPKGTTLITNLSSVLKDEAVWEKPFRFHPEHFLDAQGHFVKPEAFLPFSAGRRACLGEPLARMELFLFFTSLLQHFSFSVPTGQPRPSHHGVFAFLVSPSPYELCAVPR
# Chain of Rap guanine nucleotide exchange factor 3 (Homo sapiens) (O95398 whole entry, looked up): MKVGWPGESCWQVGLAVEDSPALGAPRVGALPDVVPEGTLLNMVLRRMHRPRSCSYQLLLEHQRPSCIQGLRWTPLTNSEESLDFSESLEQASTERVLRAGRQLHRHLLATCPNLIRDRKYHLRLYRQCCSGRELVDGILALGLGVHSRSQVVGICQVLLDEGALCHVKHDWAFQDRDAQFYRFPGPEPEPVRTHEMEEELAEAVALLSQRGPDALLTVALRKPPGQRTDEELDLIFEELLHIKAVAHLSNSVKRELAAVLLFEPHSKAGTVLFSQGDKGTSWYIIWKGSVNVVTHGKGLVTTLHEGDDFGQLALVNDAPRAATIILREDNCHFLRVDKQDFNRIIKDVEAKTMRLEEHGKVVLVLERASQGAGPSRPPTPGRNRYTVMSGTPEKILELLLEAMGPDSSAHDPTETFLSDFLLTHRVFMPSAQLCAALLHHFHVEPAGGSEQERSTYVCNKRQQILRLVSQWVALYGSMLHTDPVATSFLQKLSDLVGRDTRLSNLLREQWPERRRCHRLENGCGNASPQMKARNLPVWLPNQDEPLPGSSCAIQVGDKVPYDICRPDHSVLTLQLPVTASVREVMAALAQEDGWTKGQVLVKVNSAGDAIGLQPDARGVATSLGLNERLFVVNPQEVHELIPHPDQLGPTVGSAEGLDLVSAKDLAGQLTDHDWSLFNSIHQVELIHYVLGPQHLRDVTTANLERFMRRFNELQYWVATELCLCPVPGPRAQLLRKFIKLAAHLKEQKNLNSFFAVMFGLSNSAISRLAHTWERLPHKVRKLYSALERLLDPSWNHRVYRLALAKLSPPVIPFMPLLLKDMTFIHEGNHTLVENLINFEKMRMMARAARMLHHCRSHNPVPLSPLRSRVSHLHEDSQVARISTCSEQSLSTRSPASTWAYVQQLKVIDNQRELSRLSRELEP
# Chain of Cytochrome P450 2C9 (Homo sapiens) (P11712 whole entry, looked up): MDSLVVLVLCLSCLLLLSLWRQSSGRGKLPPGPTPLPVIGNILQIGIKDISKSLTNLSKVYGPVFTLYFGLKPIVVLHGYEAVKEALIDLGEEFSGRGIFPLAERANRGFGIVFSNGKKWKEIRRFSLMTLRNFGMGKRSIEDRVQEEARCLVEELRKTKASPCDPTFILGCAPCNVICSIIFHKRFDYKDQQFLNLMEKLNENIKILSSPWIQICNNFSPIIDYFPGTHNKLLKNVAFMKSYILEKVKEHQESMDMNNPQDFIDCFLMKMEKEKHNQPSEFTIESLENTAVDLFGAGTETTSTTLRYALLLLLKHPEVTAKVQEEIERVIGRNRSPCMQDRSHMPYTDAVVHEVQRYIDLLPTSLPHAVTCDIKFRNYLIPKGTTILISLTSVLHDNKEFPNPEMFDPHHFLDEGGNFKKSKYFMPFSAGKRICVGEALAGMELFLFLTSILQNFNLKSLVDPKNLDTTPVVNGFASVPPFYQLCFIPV
# Chain of Rap guanine nucleotide exchange factor 4 (Homo sapiens) (Q8WZA2 whole entry, looked up): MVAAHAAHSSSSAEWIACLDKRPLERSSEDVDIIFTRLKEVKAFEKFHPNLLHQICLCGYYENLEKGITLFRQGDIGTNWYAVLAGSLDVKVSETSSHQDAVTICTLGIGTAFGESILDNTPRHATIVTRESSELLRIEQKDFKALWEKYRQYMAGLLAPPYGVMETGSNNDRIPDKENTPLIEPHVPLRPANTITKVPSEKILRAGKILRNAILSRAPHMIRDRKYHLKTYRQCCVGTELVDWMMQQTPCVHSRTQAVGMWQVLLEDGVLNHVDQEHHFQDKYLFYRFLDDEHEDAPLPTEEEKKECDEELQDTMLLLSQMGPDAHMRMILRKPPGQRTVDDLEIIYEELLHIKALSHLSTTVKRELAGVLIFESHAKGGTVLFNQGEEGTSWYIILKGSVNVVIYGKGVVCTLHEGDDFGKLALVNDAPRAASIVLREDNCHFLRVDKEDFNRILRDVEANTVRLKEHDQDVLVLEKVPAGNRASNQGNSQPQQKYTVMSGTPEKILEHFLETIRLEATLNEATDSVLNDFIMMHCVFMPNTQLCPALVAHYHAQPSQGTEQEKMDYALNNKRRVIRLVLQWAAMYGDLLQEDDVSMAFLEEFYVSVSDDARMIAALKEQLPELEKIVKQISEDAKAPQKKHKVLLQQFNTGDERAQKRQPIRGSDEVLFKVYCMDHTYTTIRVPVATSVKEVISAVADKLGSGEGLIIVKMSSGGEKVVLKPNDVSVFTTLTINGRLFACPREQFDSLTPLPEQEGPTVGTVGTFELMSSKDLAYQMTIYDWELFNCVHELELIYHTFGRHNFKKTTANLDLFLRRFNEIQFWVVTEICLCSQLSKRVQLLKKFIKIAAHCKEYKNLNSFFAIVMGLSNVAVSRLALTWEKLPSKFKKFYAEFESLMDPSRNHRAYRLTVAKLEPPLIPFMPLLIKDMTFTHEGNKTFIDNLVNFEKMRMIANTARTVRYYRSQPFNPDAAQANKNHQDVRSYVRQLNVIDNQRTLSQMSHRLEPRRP
smiles,measurement,setting,value
CCN(CC)C(=O)N[C@@H]1C=C2c3cccc4[nH]cc(c34)C[C@@H]2N(C)C1,outcome,[1],inactive
same,Potency,[2],inactive
same,Potency,[3],inactive
same,"activity change, negative = inhibition",[4],3.33%
same,Potency,[5],inactive
C=CCN1CC[C@]23c4c5ccc(O)c4O[C@H]2C(=O)CC[C@@]3(O)[C@H]1C5,outcome,[1],inactive
same,Potency,[2],inactive
same,Potency,[6],inactive
same,Potency,[3],inactive
same,"activity change, negative = inhibition",[4],2.17%
same,Potency,[5],inactive
CNC(=O)c1ccc(N2C(=S)N(c3ccc(C#N)c(C(F)(F)F)c3)C(=O)C23CCC3)cc1F,outcome,[1],inactive
same,Potency,[7],inactive
same,Potency,[6],16.9 µM (active)
same,Potency,[3],inactive
same,"activity change, negative = inhibition",[4],-17.3%
same,Potency,[8],16.6 µM (active)
CN1CCN(C(=O)O[C@H]2c3nccnc3C(=O)N2c2ccc(Cl)cn2)CC1,outcome,[1],inactive
same,Potency,[2],inactive
same,Potency,[6],inactive
same,Potency,[3],inactive
same,Potency,[5],inactive
same,Potency,[8],inactive
O=C(NC(O)C(Cl)(Cl)Cl)NC(O)C(Cl)(Cl)Cl (centres undefined),outcome,[1],inactive
same,Potency,[2],inactive
same,Potency,[7],inactive
same,Potency,[6],inactive
same,Potency,[5],inactive
same,Potency,[8],inactive
CCCC1CCCCN1 (centres undefined),Potency,[2],inactive
same,Potency,[6],inactive
same,Potency,[3],inactive
same,Potency,[4],inactive
same,Potency,[5],inactive
same,Potency,[8],inactive
CO[C@]12CC[C@@]3(C[C@@H]1[C@](C)(O)C(C)(C)C)[C@@H]1Cc4ccc(O)c5c4[C@@]3(CCN1CC1CC1)[C@H]2O5,Potency,[7],0.353 µM (active)
same,Potency,[5],6.05 µM (active)
same,Potency,[8],6.79 µM (active)
CCOP(=S)(OCC)Oc1cc(C)nc(C(C)C)n1,Potency,[2],inactive
same,Potency,[7],inactive
same,Potency,[6],1.95 µM (active)
same,Potency,[5],inactive
same,Potency,[8],inactive
O=c1oc2ccccc2c(O)c1C(CC(O)c1ccc(-c2ccc(Br)cc2)cc1)c1ccccc1 (centres undefined),outcome,[1],inactive
same,Potency,[6],4.36 µM (active)
same,Potency,[5],inactive
same,Potency,[9],15.7 µM (active)
same,outcome,[10],inactive
same,outcome,[11],inactive
C=C1CC[C@@]2(O)[C@H]3Cc4ccc(O)c5c4[C@@]2(CCN3CC2CC2)[C@H]1O5,Potency,[2],inactive
same,Potency,[7],2.75 µM (active)
same,Potency,[6],inactive
same,Potency,[3],inactive
same,Potency,[4],inactive
same,Potency,[5],inactive
same,Potency,[8],inactive
COc1ccc(C(CN(C)C)C2(O)CCCCC2)cc1 (centres undefined),outcome,[1],inactive
same,Potency,[2],inactive
same,Potency,[6],inactive
same,Potency,[3],inactive
same,Potency,[4],inactive
same,Potency,[12],inactive
same,Potency,[5],inactive
same,Potency,[8],inactive
CC(C)(N)Cc1ccc(Cl)cc1,Potency,[2],inactive
same,Potency,[7],6.17 µM (active)
same,Potency,[6],inactive
same,Potency,[5],inactive
same,Potency,[8],inactive
N[C@@H](Cc1ccc(Oc2cc(I)c(O)c(I)c2)c(I)c1)C(=O)O,outcome,[1],inactive
same,Potency,[2],inactive
same,Potency,[7],19.5 µM (active)
same,Potency,[6],3.89 µM (active)
same,Potency,[5],inactive
same,Potency,[8],inactive
COc1cc2c(N3CCN(C(=O)Nc4ccc(OC(C)C)cc4)CC3)ncnc2cc1OCCCN1CCCCC1,Potency,[3],inactive
Oc1cc(Cl)ccc1Oc1ccc(Cl)cc1Cl,outcome,[1],inactive
same,Potency,[2],inactive
same,Potency,[7],8.64 µM (active) and 11 µM (active)
same,Potency,[4],25.1 µM (active)
same,Potency,[5],6.24 µM (active)
same,Potency,[8],6.24 µM (active)
same,outcome,[10],inactive
CN(C)CCN(C)CCc1ccc(Cl)c(Cl)c1,outcome,[1],inactive
same,Potency,[3],inactive
same,Potency,[5],inactive
same,Potency,[8],inactive
COc1ccc2c(c1OC)CN1CCc3cc4c(cc3C1C2)OCO4 (centres undefined),Potency,[2],inactive
same,Potency,[7],0.0309 µM (active)
same,Potency,[6],19.5 µM (active)
same,Potency,[8],10.6 µM (active)
C#CCOC(C(=O)OCCN(C)C)(c1ccccc1)c1ccccc1,outcome,[1],inactive
same,Potency,[2],inactive
same,Potency,[7],1.55 µM (active)
same,Potency,[6],0.776 µM (active)
same,Potency,[5],inactive
same,Potency,[8],inactive
C#CCN(C)[C@H](C)Cc1ccccc1,outcome,[1],inactive
same,Potency,[2],inactive
same,Potency,[7],13.8 µM (active)
same,Potency,[6],inactive
same,Potency,[3],inactive
same,Potency,[5],inactive
same,Potency,[8],inactive
C=CC(=O)Nc1cc2c(Nc3ccc(F)c(Cl)c3)ncnc2cc1OCCCN1CCOCC1,Potency,[3],35.5 µM (active)
O=C1CC[C@@]2(O)[C@H]3Cc4ccc(O)c5c4[C@@]2(CCN3CC2CC2)[C@H]1O5,outcome,[1],inactive
same,Potency,[2],inactive
same,Potency,[6],inactive
same,Potency,[3],inactive
same,"activity change, negative = inhibition",[4],-8.92%
same,Potency,[5],inactive
same,Potency,[8],inactive
CC(CN1c2ccccc2Sc2ccccc21)N(C)C (centres undefined),Potency,[3],inactive
O=C(O)COCCN1CCN(C(c2ccccc2)c2ccc(Cl)cc2)CC1 (centres undefined),Potency,[3],inactive
CC[C@@H](CO)NC(=O)[C@@H]1C=C2c3cccc4[nH]cc(c34)C[C@H]2N(C)C1,outcome,[1],inactive
same,Potency,[2],inactive
same,Potency,[6],inactive
same,Potency,[3],inactive
same,"activity change, negative = inhibition",[4],-4.87%
same,Potency,[5],inactive
same,Potency,[8],inactive
Clc1cccc(N2CCNCC2)c1,outcome,[1],inactive
same,Potency,[2],inactive
same,Potency,[7],8.71 µM (active)
same,Potency,[6],inactive
same,Potency,[5],inactive
same,Potency,[8],inactive
COc1ccccc1OCC(O)COC(N)=O (centres undefined),Potency,[3],inactive
same,Potency,[4],inactive
